The entries come from a sample that favours hits as a whole.
Artemis endo inh: inhibitors of human Artemis endonuclease activity | inhibition, % at 10 µM | Q96SD1 | recombinant Artemis, quenched FAM hairpin cleavage fluorescence | 30,000 compounds, 0.78% hits;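 active means at 10 µM dose, at least 30% inhibition, measured as corrected fluorescence normalized to stimulator and neutral control wells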
Target sequence (Q96SD1 whole entry, looked up): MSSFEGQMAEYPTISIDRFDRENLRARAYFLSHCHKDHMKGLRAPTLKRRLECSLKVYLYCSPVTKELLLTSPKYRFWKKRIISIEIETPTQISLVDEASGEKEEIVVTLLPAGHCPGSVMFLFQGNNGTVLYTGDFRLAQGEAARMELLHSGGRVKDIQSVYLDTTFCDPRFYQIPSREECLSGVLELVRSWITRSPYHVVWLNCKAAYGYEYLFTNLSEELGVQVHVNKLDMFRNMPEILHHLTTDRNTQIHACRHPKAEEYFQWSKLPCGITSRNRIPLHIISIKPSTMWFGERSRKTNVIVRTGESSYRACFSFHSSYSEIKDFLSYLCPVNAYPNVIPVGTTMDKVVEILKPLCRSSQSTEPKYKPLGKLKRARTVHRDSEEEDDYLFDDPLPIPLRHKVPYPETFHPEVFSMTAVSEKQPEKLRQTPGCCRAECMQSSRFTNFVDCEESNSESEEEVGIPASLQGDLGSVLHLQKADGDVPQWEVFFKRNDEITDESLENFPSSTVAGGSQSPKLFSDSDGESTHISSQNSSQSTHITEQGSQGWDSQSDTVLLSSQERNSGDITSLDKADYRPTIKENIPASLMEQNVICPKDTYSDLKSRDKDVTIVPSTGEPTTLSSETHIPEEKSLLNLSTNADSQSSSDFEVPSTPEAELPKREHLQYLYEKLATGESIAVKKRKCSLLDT
Each line names hits and unclear results; the compound was inactive in the other large screens.

COc1ccc(CC(=O)NC2=NCCS2)cc1	none
C=C(C)c1cccc(C(C)(C)NC(=O)N(Cc2ccccc2)Cc2ccco2)c1	none
COc1cccc(/C=N/NC(=O)c2[nH]c(C)c(C(=O)N/N=C/c3cccc(OC)c3O)c2C)c1O	Artemis endo inh 90.7
O=C(Cc1ccccc1)NC(Nc1cccc2ccccc12)C(Cl)(Cl)Cl (stereo not given)	none
CNC(=O)CC1C(=O)N(C)C(=S)N1NC(=O)c1ccc(Cl)cc1 (stereo not given)	none
COCCSc1nnc(NC(=O)C(C)(C)C)s1	none
COc1cccc(/C=N/NC(=O)c2ccc(-c3ccccc3)cc2)c1O	none
COC(=O)c1ccc(NC(=O)c2cn(-c3ccccc3)nc2-c2ccncc2)cc1	none
Cc1ccc(CNC(=O)c2cc3c(=O)n4ccccc4nc3n(Cc3ccco3)c2=N)cc1	Artemis endo inh 41
Cc1ccc(S(=O)(=O)Nc2cc(C(=O)Nc3cc(C)cc(C)c3)ccc2Cl)cc1	none
C#CCOc1nc(OCC#C)nc(OCC#C)n1	none
CCc1ccc2nc(N3C(=O)C(O)=C(C(=O)c4ccco4)C3c3cccs3)sc2c1 (stereo not given)	Artemis endo inh 43
O=C(CC1CCCC1)Nc1ccc2c(c1)CCC2	none
Cc1ccc(C2CC(c3cccs3)=NN2C(=O)c2ccc(Br)o2)cc1 (stereo not given)	none
CCNC(=O)CSc1ncnc2sccc12	none
CC(C)NC(=O)/C(=C/c1ccco1)c1ccccc1	none
Cc1cc(NC(=O)CSc2nnnn2C)n(-c2ccccc2)n1	none
CCN(CC)S(=O)(=O)c1cccc(C(=O)NC(C(=O)Nc2nnc(C)s2)C(C)C)c1 (stereo not given)	none
CCOc1ccc(/C=N/NC(=O)COc2ccccc2-c2ccccc2)cc1	none
N#Cc1c(NC(=O)CSc2ccccn2)oc(-c2ccccc2)c1-c1ccccc1	none
CN(C)c1ccc(/C=C/C=C2/SC(=S)N(c3ccccc3)C2=O)cc1	none
C(=N\N1CCN(C2c3ccccc3-c3ccccc32)CC1)/c1ccccn1	Artemis endo inh 32
Cc1ccc(C2C(C#N)=C(N)Oc3n[nH]c(-c4cccs4)c32)cc1 (stereo not given)	none
Cc1c(C(=O)Oc2cccc3ccccc23)cnn1-c1ccccc1	none
COc1ccc(Nc2nc(Nc3ccc(OC)cc3)nc(SC3=NCCS3)n2)cc1	Artemis endo inh 79
Cc1ccc(Nc2nc(N)nc(CN3CCCCCC3)n2)cc1	Artemis endo inh 40.4
Cc1ccc(CN(CC(=O)N/N=C/c2ccco2)S(=O)(=O)c2ccc(C)cc2)cc1	none
Cc1c(Cl)c([N+](=O)[O-])nn1CC(=O)NC(C)C1CC2CCC1C2 (stereo not given)	none
CC1CC(c2ccccc2)n2nc(NC(=O)CCc3ccccc3)nc2N1 (stereo not given)	none
O=C(O)c1cc(-c2ccco2)nc2ccc(Br)cc12	Artemis endo inh 42
O=C(Cc1ccc(-n2cccc2)cc1)NCc1cccs1	none
CNc1oc(-c2ccc(OCc3ccccc3)cc2)nc1C#N	none
CCCCC1C(C#N)=C(C)NC2=C1C(=O)CC(C)(C)C2 (stereo not given)	none
CC1CCCC(C)N1CC(O)COCC1COc2ccccc2O1 (stereo not given)	none
Cc1cc(C)n(-c2nc(Nc3ccccc3C(F)(F)F)nc(-n3nc(C)cc3C)n2)n1	Artemis endo inh 57
O=C(Cc1ccccc1[N+](=O)[O-])NCCSCc1c(F)cccc1Cl	none
CCOc1ccccc1N1Cc2ccccc2C1	none
Oc1ccc2ccccc2c1C=NC12CN3CCN(CN(C3)C1)C2	Artemis endo inh 41
c1coc(CNc2nc(N3CCCCC3)nc3ccccc23)c1	none
CCCOC(=O)/C(=C\c1ccc([N+](=O)[O-])o1)NC(=O)c1ccccc1	none
O=C(COc1ccccc1C(=O)N/N=C\c1ccc(O)c(O)c1)N/N=C/c1ccc(O)c(O)c1	Artemis endo inh 66
Cc1ccc(-c2cc(C(=O)NCc3ccco3)c3ccccc3n2)s1	none
O=C(Nc1nccs1)C1CCN(S(=O)(=O)c2c(Cl)cccc2Cl)CC1	none
Cc1ccc(NC(NC(=O)c2cccs2)C(Cl)(Cl)Cl)cc1 (stereo not given)	none
CCOc1ccccc1N1CN(CC)CNC1=S	Artemis endo inh 55
Cc1sc(NC(=O)C2CCCCC2C(=O)O)c(C(N)=O)c1-c1ccc(C(C)(C)C)cc1 (stereo not given)	Artemis endo inh 40.1
COc1ccc(-c2ccc(C#N)c(OC(=O)c3c(Cl)cccc3Cl)n2)cc1	none
CC(C)c1ccc(Nc2nc(NCc3ccco3)nc(N3CCOCC3)n2)cc1	none
C[n+]1cc[nH]c1SCC(=O)c1ccccc1	none
CCCCCCOc1ccc(/C(N)=N/O)cc1	none
CCOc1ccc2nc(NC(=O)C3CCCN(S(=O)(=O)c4cccs4)C3)sc2c1 (stereo not given)	Artemis endo inh 34.3
CC(=O)N/C(=C/c1ccc2c(c1)OCO2)C(=O)NCCCO	none
COc1ccc(OC)c(NC(=O)CSC2=NCCS2)c1	none
CCn1c(SCC(=O)c2ccc(O)c(O)c2)nnc1-c1ccccc1	none
O=C(CSc1ncn[nH]1)Nc1ccc(S(=O)(=O)N2CCCC2)cc1	none
CCOc1ccc2nc(NC(=O)C(CCSC)NS(=O)(=O)c3cccs3)sc2c1 (stereo not given)	none
COc1ccc(S(=O)(=O)Nc2ccc3c(c2)OCCO3)cc1Cl	none
Cc1ccccc1N(C(=O)Cn1nnc(-c2cccs2)n1)C(C(=O)NCCC(C)C)c1ccco1 (stereo not given)	none
Cc1nn(Cc2ccccc2)c2c1C(c1cccc(Cl)c1)C(C#N)=C(N)O2 (stereo not given)	none
Cn1c(SCC(=O)c2ccccc2)nnc1-c1cccc(N)c1	none
CCOC(=O)CCCNC(=O)COC(=O)c1ccc(O)cc1	none
CC(C(=O)O)N1C(=O)/C(=C/C=C/c2ccco2)SC1=S (stereo not given)	Artemis endo inh 40
Cc1cc(NC(c2ccc(Cl)cc2)c2ccc3cccnc3c2O)no1 (stereo not given)	none
N/C(COc1cccc(C(F)(F)F)c1)=N\NC(=O)c1cccnc1Oc1ccccc1	none

Screening data as filed in PubChem BioAssay.
